Data from PubChem BioAssay (NCATS).
Inconclusive results are not listed. Activity calls are given as the source filed them. The call rests on the fitted dose curve; in most records, active means well fitted cell-killing curve with a large enough effect; inconclusive means small, poorly fitted or top-dose-only effect, or effect the other way; inactive means no such curve, though single readings can be large or run the other way.

Assays:
[1] = Quantitative High-Throughput drug screen in 47 multiple myeloma cell lines against the NCATS MIPE library collection: KMS28PE_JCRB cell viability assay (AID 1918983); further: nearly all actives have a fitted effect of over 35% in size; further: potency means the concentration at half of the fitted maximal effect
Outline: (§1)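 Readout: median RLU from CellTiter-Glo after 5 min at room temperature. Preceding step was 48 h drug treatment of 500 cells/well at 37 °C, 5% CO2, with DMSO-only and media-only control wells.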

[2] = Quantitative High-Throughput drug screen in 47 multiple myeloma cell lines against the NCATS MIPE library collection: KMS34_JCRB cell viability assay (AID 1918985); further: nearly all actives have a fitted effect of over 40% in size; further: potency means the concentration at half of the fitted maximal effect
Outline: as §1

[3] = Quantitative High-Throughput drug screen in 47 multiple myeloma cell lines against the NCATS MIPE library collection: OCIMY5_PLB cell viability assay (AID 1918988); further: nearly all actives have a fitted effect of over 65% in size; further: potency means the concentration at half of the fitted maximal effect
Outline: as §1

[4] = Quantitative High-Throughput drug screen in 47 multiple myeloma cell lines against the NCATS MIPE library collection: XG1_PLB cell viability assay (AID 1919866); further: nearly all actives have a fitted effect of over 35% in size; further: potency means the concentration at half of the fitted maximal effect
Outline: as §1

[5] = Quantitative High-Throughput drug screen in 47 multiple myeloma cell lines against the NCATS MIPE library collection: VP6_DJ cell viability assay (AID 1919867); further: nearly all actives have a fitted effect of over 40% in size; further: potency means the concentration at half of the fitted maximal effect;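 on viability (% of DMSO): 100% = DMSO-only wells and 0% = wells with media alone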
Outline: as §1

[6] = Quantitative High-Throughput drug screen in 47 multiple myeloma cell lines against the NCATS MIPE library collection: UTMC2_PLB cell viability assay (AID 1919868); settings: CellTiter-Glo ATP luminescence, 48 h; viability (% of DMSO control): at 45.8 µM (top of the series); further: nearly all actives have a fitted effect of over 55% in size; further: potency means the concentration at half of the fitted maximal effect;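 on viability (% of DMSO control): 100% = DMSO-only wells and 0% = media-only wells without cells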
Outline: as §1

[7] = Quantitative High-Throughput drug screen in 47 multiple myeloma cell lines against the NCATS MIPE library collection: PCM6_Riken cell viability assay (AID 1919870); further: nearly all actives have a fitted effect of over 30% in size; further: potency means the concentration at half of the fitted maximal effect
Outline: as §1

[8] = Quantitative High-Throughput drug screen in 47 multiple myeloma cell lines against the NCATS MIPE library collection: RPMI8226_ATCC cell viability assay (AID 1919871); further: nearly all actives have a fitted effect of over 30% in size; further: potency means the concentration at half of the fitted maximal effect
Outline: as §1

[9] = Quantitative High-Throughput drug screen in 47 multiple myeloma cell lines against the NCATS MIPE library collection: OPM2_DSMZ cell viability assay (AID 1919872); further: nearly all actives have a fitted effect of over 30% in size
Outline: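 qHTS of the MIPE 4.0 collection: 500 myeloma cells/well, 48 h drug exposure at 37C in 5% CO2, then CellTiter-Glo for 5 min at room temperature before luminescence reading.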

[10] = Quantitative High-Throughput drug screen in 47 multiple myeloma cell lines against the NCATS MIPE library collection: KMS11_JCRBsus cell viability assay (AID 1919873); further: nearly all actives have a fitted effect of over 50% in size; further: potency means the concentration at half of the fitted maximal effect
Outline: as §1

[11] = Quantitative High-Throughput drug screen in 47 multiple myeloma cell lines against the NCATS MIPE library collection: KMS28BM_JCRB cell viability assay (AID 1919874); further: nearly all actives have a fitted effect of over 35% in size; further: potency means the concentration at half of the fitted maximal effect
Outline: as §1

[12] = Quantitative High-Throughput drug screen in 47 multiple myeloma cell lines against the NCATS MIPE library collection: OPM1_PLB cell viability assay (AID 1918989); further: nearly all actives have a fitted effect of over 40% in size; further: potency means the concentration at half of the fitted maximal effect
Outline: as §1

[13] = Quantitative High-Throughput drug screen in 47 multiple myeloma cell lines against the NCATS MIPE library collection: U266_ATCC cell viability assay (AID 1919864); further: nearly all actives have a fitted effect of over 35% in size; further: potency means the concentration at half of the fitted maximal effect;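 on viability (% of DMSO control): 0% = media-only wells without cells and 100% = DMSO-only wells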
Outline: as §1

[14] = Quantitative High-Throughput drug screen in 47 multiple myeloma cell lines against the NCATS MIPE library collection: XG6_PLB cell viability assay (AID 1919865); further: nearly all actives have a fitted effect of over 40% in size; further: potency means the concentration at half of the fitted maximal effect
Outline: as §1

[15] = Quantitative High-Throughput drug screen in 47 multiple myeloma cell lines against the NCATS MIPE library collection: SKMM1_PLB cell viability assay (AID 1919863); settings: SKMM1 myeloma viability, CellTiter-Glo ATP, 48 h; viability: active compounds read low; further: nearly all actives have a fitted effect of over 35% in size; further: potency means the concentration at half of the fitted maximal effect
Outline: as §1

[16] = Quantitative High-Throughput drug screen in 47 multiple myeloma cell lines against the NCATS MIPE library collection: OCIMY7_PLB cell viability assay (AID 1918987); settings: OCI-MY7 myeloma viability, CellTiter-Glo ATP, 48 h; viability (% of DMSO): at 45.8 µM (top of the series); further: potency means the concentration at half of the fitted maximal effect; nearly all actives have a fitted effect of over 65% in size
Outline: as §1

[17] = Quantitative High-Throughput drug screen in 47 multiple myeloma cell lines against the NCATS MIPE library collection: PE2_PLB cell viability assay (AID 1919869); further: nearly all actives have a fitted effect of over 35% in size; further: potency means the concentration at half of the fitted maximal effect
Outline: as §1

[18] = Quantitative High-Throughput drug screen in 47 multiple myeloma cell lines against the NCATS MIPE library collection: L363_DSMZ cell viability assay (AID 1918984)
Outline: as §1

CC(=O)C1=C(O)C=C2Oc3c(C(C)=O)c(O)c(C)c(O)c3C2(C)C1=O (stereo not drawn)
inactive: Potency [1] | Potency [2] | Potency [4] | Potency [5] | Potency [6] | Potency [7] | Potency [8] | Potency [9] | Potency [10] | Potency [11]
active: Potency [3] 0.0012 µM

COC(=O)[C@@H]1CC2=CC(=O)CC[C@]2(C)[C@@]23O[C@@H]2C[C@@]2(C)[C@H](CC[C@@]24CCC(=O)O4)[C@@H]13
inactive: Potency [1] | Potency [2] | Potency [12] | Potency [13] | Potency [14] | Potency [4] | Potency [7] | Potency [8] | Potency [9] | Potency [10]

Cn1cc(-c2ccc3ncc(Cc4ccc5ncccc5c4)n3n2)cn1
inactive: Potency [1] | Potency [2] | Potency [12] | Potency [8] | Potency [9] | Potency [11]
active: Potency [15] 2.09 µM | Potency [7] 13.2 µM

C[C@H]1[C@@H](OC(=O)CCC(=O)O)O[C@@H]2O[C@@]3(C)CC[C@@H]4[C@H](C)CC[C@@H]1[C@@]24OO3
active: Potency [1] 5.26 µM | Potency [2] 1.32 µM | Potency [16] 0.833 µM | Potency [3] 4.69 µM | Potency [12] 2.96 µM | Potency [15] 4.69 µM | Potency [13] 16.6 µM | Potency [14] 4.69 µM | Potency [4] 10.5 µM | Potency [6] 4.69 µM | Potency [17] 5.26 µM | Potency [7] 5.9 µM | Potency [11] 14.8 µM

C[C@@H](Cc1cc2c(c(C(N)=O)c1)N(CCCO)CC2)NCCOc1ccccc1OCC(F)(F)F
inactive: Potency [1] | Potency [2] | Potency [12] | Potency [14] | Potency [17] | Potency [9] | Potency [10]

CC1(C)[C@H](O[C@H]2O[C@H](C(=O)O)[C@@H](O)[C@H](O)[C@H]2O[C@@H]2O[C@H](C(=O)O)[C@@H](O)[C@H](O)[C@H]2O)CC[C@@]2(C)[C@H]1CC[C@]1(C)[C@H]2C(=O)C=C2[C@H]3C[C@@](C)(C(=O)O)CC[C@]3(C)CC[C@]21C
inactive: Potency [1] | Potency [2] | Potency [3] | Potency [12] | viability [15] 142% | Potency [14] | Potency [4] | Potency [5] | Potency [17] | Potency [7] | Potency [9] | Potency [11]

COC(=O)C=CC(=O)OC
active: Potency [16] 1.32 µM | Potency [3] 11.8 µM | Potency [14] 1.32 µM | Potency [4] 1.32 µM | Potency [5] 2.64 µM | Potency [6] 2.35 µM | Potency [17] 5.26 µM | Potency [7] 3.32 µM
inactive: Potency [1] | viability [15] 144% | Potency [9] | Potency [10] | Potency [11]

CN1CCc2c(c3ccccc3n2Cc2ccc(C(=O)NO)cc2)C1
active: Potency [1] 18.7 µM | Potency [2] 16.6 µM | Potency [16] 9.35 µM | Potency [3] 18.7 µM | Potency [12] 16.6 µM | Potency [14] 8.33 µM | Potency [4] 11.8 µM | Potency [5] 9.35 µM | Potency [6] 2.64 µM | Potency [10] 20.9 µM

CN[C@H](CC(C)C)C(=O)N[C@H]1C(=O)N[C@@H](CC(N)=O)C(=O)N[C@@H]2C(=O)N[C@H]3C(=O)N[C@H](C(=O)N[C@H](C(=O)O)c4cc(O)cc(O)c4-c4cc3ccc4O)[C@H](O)c3ccc(c(Cl)c3)Oc3cc2cc(c3O[C@@H]2O[C@H](CO)[C@@H](O)[C@H](O)[C@@H]2O[C@H]2C[C@](C)(N)[C@H](O)[C@H](C)O2)Oc2ccc(cc2Cl)[C@H]1O
inactive: Potency [1] | Potency [2] | Potency [3] | viability [15] 122% | Potency [4] | Potency [17] | Potency [9] | Potency [10] | Potency [11]
active: Potency [14] 18.7 µM | Potency [5] 13.2 µM

COc1cc(C(C)C)c(Oc2cnc(NC(CO)CO)nc2N)cc1I
inactive: Potency [1] | viability [15] 122% | Potency [4] | Potency [7] | Potency [9] | Potency [10] | Potency [11]
active: Potency [3] 1.48 µM | Potency [12] 1.66 µM | viability (% of DMSO control) [6] 201% | Potency [8] 3.32 µM

Cc1cnc(NC(=O)Nc2cc(Br)c(C)cc2OC[C@@H]2CNCCO2)cn1
active: Potency [1] 13.2 µM | Potency [2] 3.32 µM | Potency [3] 1.48 µM | Potency [14] 0.743 µM | Potency [4] 1.66 µM | Potency [5] 4.69 µM | Potency [6] 1.48 µM | Potency [17] 1.87 µM | Potency [7] 10.5 µM | Potency [10] 5.26 µM | Potency [11] 14.8 µM

CC(C(C)N1CC(=O)NC(=O)C1)N1CC(=O)NC(=O)C1 (stereo not drawn)
inactive: Potency [1] | Potency [12] | viability [15] 134% | Potency [13] | Potency [14] | Potency [4] | Potency [5] | Potency [17] | Potency [7] | Potency [8] | Potency [9] | Potency [10] | Potency [11]
active: Potency [3] 0.469 µM | Potency [6] 0.526 µM

c1coc(CNc2ncnc3nc[nH]c23)c1
inactive: Potency [1] | Potency [13] | Potency [14] | Potency [4] | Potency [6] | Potency [9] | Potency [10] | Potency [11]
active: Potency [18] 11.8 µM | Potency [3] 2.09 µM | Potency [5] 18.7 µM
